# Screening results deposited in PubChem BioAssay by National Center for Advancing Translational Sciences (NCATS).
# A selection: hits, their analogues and other compounds. The true share with any hit is near 7.9%.
# KB-V1 MDR tox: kills drug-selected multidrug resistant KB-V1 cells; AID 1347076; 400,000 tested, 3.4% active; Potency, µM (series often up to 46.1 µM), most hits filed as cytotoxic; KB-V1 MDR cells viability, CellTiter-Glo, 72 h; note: % is set by controls: 0 for no effect and ±100 for the full control effect; nearly all actives have a fitted effect of over 60% in size
#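 KB-V1 MDR subline cells in DMEM (phenol-red free, 10% FBS) exposed to compounds in qHTS concentration series for 72 h at 37 degrees C. Viability read by CellTiter-Glo luminescence; concentration-effect curves fitted after normalization and correction.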
# SW480 rereplic: inducers of DNA re-replication in SW480 colon cancer cells; SW480 DNA re-replication, Hoechst DNA content imaging, 48 h; 340,000 tested, 1.8% active; Potency, µM (highest dose often 46.1 µM), inactives show at the highest dose re-replication activation, actives largely listed as activators; AID 624297; note: % of control where 0% means no effect; nearly all actives have a fitted effect of over 55% in size
#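 250 cells/well; 23 nL cpd via pin tool; 48 hr, 37 C, 5% CO2; Hoechst 40 min; imager read of total nuclear intensity, ex 405/em 500-530 nm.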
# HT1080NT lethal: kills 2HG-producing HT-1080-NT fibrosarcoma cells; HT-1080-NT fibrosarcoma viability, CellTiter-Glo ATP luminescence, 48 h; Potency, µM (top dose mostly 46.1 µM), inactives show at the top dose activity, negative = less viability, actives largely listed as cytotoxic; 360,000 tested, 1.6% active;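 note: NT is the 2HG producing partner of a matched IDH1 knockdown line; 0% = DMSO-treated cells and -100% = media-only wells without cells; nearly all actives have a fitted effect of over 55% in size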
#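 Viability of the 2HG-overproducing fibrosarcoma line after 48 hours of compound exposure at 37 degrees C was determined by luminescence with CellTiter-Glo, and concentration-effect curves were then fitted and categorized.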
# KB-3-1 cytotox: KB-3-1 parental cell cytotoxicity | 400,000 tested, 1.4% active | AID 1347075 | Potency, µM (top dose mostly 46.1 µM), most hits filed as cytotoxic | KB-3-1 viability, CellTiter-Glo ATP luminescence, 72 h; note: % is set by controls: 0 for no effect and ±100 for the full control effect; nearly all actives have a fitted effect of over 60% in size
#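 Cytotoxicity measured as CellTiter-Glo luminescence after 72 h at 37 C. Compound titrations were pinned onto drug-naive KB-3-1 parental adenocarcinoma cells grown in DMEM with 10% FBS, and normalized data fitted to concentration-response curves.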
# MCF10A rereplic: induces DNA re-replication in MCF 10a normal breast cells; MCF 10A DNA re-replication, Hoechst nuclear intensity, 48 h; AID 624296; Potency, µM (series often up to 46.1 µM), for inactives: top-dose activity, positive = re-replication, hits mostly activators; 350,000 tested, 2.9% active; note: % of control where 0% means no effect; nearly all actives have a fitted effect of over 50% in size
# HT1080 IDH1KD tx: toxicity to HT-1080 IDH1 knockdown cells (counter line); Potency, µM (top dose mostly 46.1 µM), without a hit: at the highest dose activity, negative = toxicity, hits mostly cytotoxic; 360,000 tested, 2% active; HT-1080 IDH1 knockdown viability, ATP luminescence, 48 h;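 note: 0% = DMSO wells and -100% = cell-free medium wells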
#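 CellTiter-Glo luminescence after 48 h compound exposure at 37 degrees C of IDH1-knockdown HT-1080 cells in 5% FBS RPMI. %Activity scaled between DMSO wells and cell-free media wells, with curves fitted and assigned curve classes.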
# Active calls of the source: *; i = inactive; ? = inconclusive; nt = no result given; ! = repeats disagree; [ ] = another dose, or the depositor's remark. Calls come from the whole dose curve; as a rule, active = well fitted curve in the direction sought with a large enough effect; inconclusive = small, poorly fitted or top-dose-only effect, or another doubt; inactive = no such curve, though single readings can be large; an effect the other way counts as inactive or inconclusive. Potency is the fitted concentration of half-maximal effect.
SMILES,KB-V1 MDR tox,SW480 rereplic,HT1080NT lethal,KB-3-1 cytotox,MCF10A rereplic,HT1080 IDH1KD tx
O=C(CCCOc1ccc(Cl)cc1Cl)N/N=C\C1CCCCC1,i,29.9%,0.0%,i,?,-8.3%
COc1ccccc1OCC(O)Cn1c(=N)n(Cc2ccccc2)c2ccccc21 (configuration not stated),?,?,?,16.4µM*,?,-13.3%
COC(=O)c1ccc(/C=N/Nc2nc(-c3ccc(C)cc3)cs2)cc1,i,1.8%,21.7%,i,?,10.5%
Cc1nn(C)cc1CN(C)C(=O)c1nn2c(c1Cl)NC(c1cccs1)CC2C(F)(F)F (configuration not stated),18.4µM*,-3.3%,-18.2%,i,?,-13.5%
CCS(=O)(=O)NCCc1csc(-c2ccc(OC)c(OC)c2)n1,?,-12.1%,10.8%,i,-2.1%,13.0%
O=C1C(=NO)CCc2ccccc21,i,20.6µM*,-14.7%,?,19.8%,?
O=C(Nc1ccccc1-c1ccccc1)C1CCCC1,?,?,?,7.31µM*,13µM*,?
CCCC(=O)NC(=S)Nc1ccc(S(=O)(=O)Nc2ccc(OCC)cc2)cc1,?,4.8%,4.61µM*,i,?,23.1µM*
CC(=O)Nc1ccc(S(=O)(=O)NNC(=O)c2ccc([N+](=O)[O-])cc2)cc1,?,-6.5%,0.5%,i,-2.9%,-1.5%
CC(=O)O[C@H]1C[C@@]2(C)[C@@H](C[C@@H](O)[C@H]3[C@@]4(C)CC[C@@H](O)[C@@H](C)C4CC[C@@]32C)/C1=C(\CCC=C(C)C)C(=O)O (some centres not stated),i,?,?,i,6.7%,17.2%
COc1cc(-c2cnc3c(NC(C)=O)cc(-c4ccccc4CN(C)C)cn23)cc(OC)c1OC,i,nt,?,?,nt,?
O=C(/C=C/c1ccccc1)N1CCN(c2c(Cl)cccc2[N+](=O)[O-])CC1,i,25.8%,-5.7%,i,25.9µM*,-9.1%
CC(NC(=O)NCC1CCCO1)(C(F)(F)F)C(F)(F)F (configuration not stated),i,-7.9%,2.7%,i,-4.9%,4.7%
Cc1cccc(N2CCN(C(=O)CNC(=O)c3ccccc3)CC2)c1C,i,2.3%,-25.0%,?,11.5%,?
CC(=O)c1ccc(NC(=O)/C=C/c2ccc(C)o2)cc1,?,nt,nt,i,nt,nt
Cc1cccc(C(=O)Nc2ccccc2NC(=O)c2cccc(C)c2)c1,i,?,-4.8%,i,?,-4.0%
O=C(Nc1ccc(C(F)(F)F)cc1)c1cc(-c2cccnc2)nc2ccc(Br)cc12,?,?,11.3%,i,5.17µM*,5.0%
CC(C)CC(=O)NC(=S)Nc1ccc(S(=O)(=O)NC(C)(C)C)cc1,14.6µM*,2.5%,-15.3%,i,5.1%,-12.4%
Cc1ccc(C)c(S(=O)(=O)Nc2cc3c4c(c2)CC(=O)N4CCC3)c1,11.6µM*,2.0%,-7.4%,?,-2.3%,-6.2%
C[C@@H](CN(C)C)CN1c2ccccc2Sc2ccccc21,nt,-10.4%[20.6 µM],nt,nt,-3.0%[20.6 µM],nt
CCn1cc(C(=O)N2CCN(c3ccc(OC)cc3)CC2)c2cc(OC)c(OC)cc2c1=O,?,-2.0%,-0.4%,i,-2.8%,4.9%
O=C(O)c1cc(-c2ccc3c(c2)OCO3)nc2ccccc12,i,-3.0%,-15.8%,i,9.7%,-9.0%
CCn1cc(C(=O)N2CCN(c3cccc(Cl)c3)CC2)c2cc(OC)c(OC)cc2c1=O,20.6µM*!,?,?,?,?,?
Cc1cc(Nc2ccc3c(c2)OCCO3)c2cc(Cl)ccc2n1,14.6µM*,2.1%,1.0%,i,10.0%,-17.4%
CCc1cc(=O)oc2c(C)c(OCC(=O)N3CCC(C(=O)O)CC3)ccc12,?,-8.6%,-0.9%,i,-30.7%,-4.2%
SMILES,KB-V1 MDR tox,SW480 rereplic,HT1080NT lethal,KB-3-1 cytotox,MCF10A rereplic,HT1080 IDH1KD tx
Nc1c(C(=O)Nc2ccccc2)sc2nc(N3CCOCC3)c3c(c12)CCCC3,i,nt,-0.3%,i,nt,-4.5%
CCC(C)n1c(=O)c(C(=O)Nc2ccccc2S(N)(=O)=O)c(O)c2ccccc21 (configuration not stated),?,22.3%,?,16.4µM*,?,?
COc1ccccc1CCC(=O)Nc1ccc(OC)c(S(=O)(=O)N2CCCCC2)c1,i,-6.5%,-1.3%,i,1.1%,-4.1%
CCCn1c(NCc2ccc(C)o2)nc2ccccc21,?,?,-10.3%,i,?,-11.1%
CCCN(Cc1cc2cc(C)ccc2[nH]c1=O)C(=O)c1cccc(OC)c1,7.31µM*,17.8%,-13.4%,16.4µM*,14.4%,-14.4%
CCCn1c(=O)c2c(C(F)(F)F)cc(-c3ccco3)nc2n(CCC)c1=O,i,1.7%,3.2%,i,?,-3.7%
O=C(NCc1ccco1)c1noc2c1CCCC2,i,?,?,i,4.0%,?
Cc1cccc2sc(NC(=O)CCNS(=O)(=O)c3cccc4nonc34)nc12,23.1µM*,4.3%,-14.2%,?,17.3%,-24.9%
Cc1nc(-c2cc(C#N)c(=O)[nH]c2C)cs1,4.61µM*,-6.0%,-14.7%,?,-2.4%,4.2%
COc1ccc2ccc3c(c2c1)N=C[C@]1(O3)N(C)c2ccccc2C1(C)C,?,14.6µM*,?,i,18.4µM*,?
CC1CCCC(NC(=S)NC(=O)c2ccccc2Br)C1C (configuration not stated),16.4µM*,?,-0.4%,25.9µM*,?,3.5%
Cc1onc(-c2c(F)cccc2Cl)c1C(=O)Nc1sc2c(c1C(N)=O)CCC2,?,?,11.2µM*,?,5.01µM*,14.1µM*
